# In the OligoGym collection:
# Assays:
# Assay in all cases: pooled miR-30 sensor sort-seq; sequence = guide strand
# Conditions in all cases: shRNA
# [1] = target: MOCS3
# [2] = target: MON2
# [3] = target: MOBKL1B
# [4] = target: MOGAT1
# [5] = target: MPG
# [6] = target: MRC1L1
# [7] = target: MTFP1
# [8] = target: MTG1
# [9] = target: MTF2
# [10] = target: MTDH
# Note: reference of the scale not given here.
sequence,measurement,setting,value
TCAAAGAGCAACAAGCTGCCAC,sensor-assay potency score (higher = more potent),[1],-0.221
TTGTTCTATAATATCTCTGTGT,sensor-assay potency score (higher = more potent),[2],-0.519
AAGAGTTTCATCATCAAGCTGA,sensor-assay potency score (higher = more potent),[3],0.471
TATAGTTGTGACTTGGATCCAA,sensor-assay potency score (higher = more potent),[4],0.757
TTTCTTGGAAACTGAAACCAGC,sensor-assay potency score (higher = more potent),[4],-0.444
AACATCTACAACTATTTGCAGG,sensor-assay potency score (higher = more potent),[2],-1.11
TTCTGAACAGTTCTAATCCATG,sensor-assay potency score (higher = more potent),[4],-1.47
TAGTCGGTGACAGAAACACGCT,sensor-assay potency score (higher = more potent),[1],-0.908
TTGAGCTGCTGATAAGGACTGG,sensor-assay potency score (higher = more potent),[1],-0.00969
TTGGACATCTCCTTTAACGGGT,sensor-assay potency score (higher = more potent),[2],-0.305
AACAAGTGTATCTTTGAGGTAT,sensor-assay potency score (higher = more potent),[1],0.286
TTTAACAAATCCTTTCCGCTGG,sensor-assay potency score (higher = more potent),[4],-0.0523
TAACTCCTCAATCTGCTCCTGG,sensor-assay potency score (higher = more potent),[4],-0.332
TTGATCCAGCTGGATCTCCTGC,sensor-assay potency score (higher = more potent),[4],-0.998
TAGTGTTGAAGATCCTTGCTAC,sensor-assay potency score (higher = more potent),[2],0.514
TTGGTCACTGTCTCCGCTGGGG,sensor-assay potency score (higher = more potent),[1],-0.474
TATTTGACCAACAAATTCCTTA,sensor-assay potency score (higher = more potent),[2],-0.301
TTGCAAATCACATAAATGGGGA,sensor-assay potency score (higher = more potent),[1],-0.379
TTTAATATTAGTACCATCTGCC,sensor-assay potency score (higher = more potent),[3],0.311
TTTGCAAATCACATAAATGGGG,sensor-assay potency score (higher = more potent),[1],-0.854
TATGTGATAACAACAAGAGTGG,sensor-assay potency score (higher = more potent),[3],-0.235
TAATTCTTGAAGAGGTGCCAGC,sensor-assay potency score (higher = more potent),[3],-0.967
TTGAATGTTTTAGAAGAGCGGC,sensor-assay potency score (higher = more potent),[3],-0.634
TGCTCTAGCTGGTCGCTGCTTC,sensor-assay potency score (higher = more potent),[5],-0.856
TTTCTGAACAATCCTATCCAAA,sensor-assay potency score (higher = more potent),[6],-1.03
TTGGGTTCGGGAGTCGTCGTGG,sensor-assay potency score (higher = more potent),[6],0.34
TGTCTCTAAGCTTCTGTCCAGC,sensor-assay potency score (higher = more potent),[7],-0.761
TGTTGGGTAGAGCTTGCGCAGG,sensor-assay potency score (higher = more potent),[7],-1.71
TCATCCTTTACACAGTTGGTAA,sensor-assay potency score (higher = more potent),[8],-1.44
TAAAACAAGCCATCTGACCATC,sensor-assay potency score (higher = more potent),[9],-1.1
TTGACATATTGTACAGACCATT,sensor-assay potency score (higher = more potent),[9],-1.28
TAGAGCTTGCGCAGGCTGGAGT,sensor-assay potency score (higher = more potent),[7],-0.938
TTGTCTCTAAGCTTCTGTCCAG,sensor-assay potency score (higher = more potent),[7],-0.49
TTTCCCTTTCCTGAGGTGCTGC,sensor-assay potency score (higher = more potent),[8],-0.722
TATTCTTCTTGGAACCAACAGG,sensor-assay potency score (higher = more potent),[10],-0.744
TTTTGCTTGGTATTTGACTTGG,sensor-assay potency score (higher = more potent),[10],-0.198
TCCGCCAGCACGTAGGAGCTGG,sensor-assay potency score (higher = more potent),[7],-1.34
TATTCTGGTCCAGAACTGCAGA,sensor-assay potency score (higher = more potent),[9],-0.798
TATAGAACAAGGTAAATCCAAA,sensor-assay potency score (higher = more potent),[9],-1.04
TTCTCCTTCTAAGTGTTGCATA,sensor-assay potency score (higher = more potent),[8],-0.79
TTTTGGACATCACAGCTCTGGT,sensor-assay potency score (higher = more potent),[8],-1.25
TTTGTCAATGGCATCCGCCAGC,sensor-assay potency score (higher = more potent),[7],-0.615
TTTATCATCATCTGAGACCTTT,sensor-assay potency score (higher = more potent),[10],-0.0741
TTTTTTTCTATGCCATTGCTTA,sensor-assay potency score (higher = more potent),[9],-0.923
TATAGCTTTAACTCCTTCTGAG,sensor-assay potency score (higher = more potent),[8],-0.0288
